Source: publication PMC7862700, “An all-to-all approach to the identification of sequence-specific readers for epigenetic DNA modifications on cytosine”

Key:
Assay in all cases: DAPPL (digital affinity profiling via proximity ligation, sequencing); 10 mM Tris-HCl pH 7.5, 50 mM NaCl, 1 mM DTT, 4% glycerol, room temperature, 30 min; GST-TFs on glutathione beads, 16-mer random dsDNA library, 0.1% formaldehyde crosslink after washing; high values mean tight binding
[1] = molecular target: T1, FLI1 (Homo sapiens, UniProt Q01543 1-452); settings: protein: recombinant; tags: N-terminal GST; dsDNA, one strand shown
T1 sequence: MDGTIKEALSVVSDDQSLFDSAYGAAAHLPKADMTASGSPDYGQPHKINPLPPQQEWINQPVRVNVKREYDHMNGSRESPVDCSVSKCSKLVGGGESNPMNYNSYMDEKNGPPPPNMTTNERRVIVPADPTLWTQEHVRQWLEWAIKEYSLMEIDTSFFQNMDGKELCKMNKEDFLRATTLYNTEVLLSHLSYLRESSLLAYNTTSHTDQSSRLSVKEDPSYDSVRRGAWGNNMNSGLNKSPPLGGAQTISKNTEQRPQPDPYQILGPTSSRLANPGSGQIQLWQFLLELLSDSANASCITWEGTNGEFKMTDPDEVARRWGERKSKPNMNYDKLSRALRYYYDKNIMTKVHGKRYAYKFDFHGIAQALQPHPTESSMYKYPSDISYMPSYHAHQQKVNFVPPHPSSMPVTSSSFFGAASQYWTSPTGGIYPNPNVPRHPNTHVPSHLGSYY
How it was run: (§1)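 Pools were built from human transcription factors expressed in yeast as GST fusions, captured on glutathione beads and DNA-barcoded, along with a tag-only sample. Incubation with 200 nmole of a 16-mer random double-stranded DNA library lasted 30 min at room temperature in Tris/NaCl/DTT/glycerol buffer, and was followed by washing, 0.1% formaldehyde crosslinking, proximity ligation, PCR amplification and Illumina NextSeq500 sequencing. Binding signal is the quotient of each hexamer's read frequency for a factor and its frequency for the tag-only sample.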

[2] = molecular target: T2, ELK1 (Homo sapiens, UniProt P19419 1-428); settings: protein: recombinant; tags: N-terminal GST; dsDNA, one strand shown
T2 sequence: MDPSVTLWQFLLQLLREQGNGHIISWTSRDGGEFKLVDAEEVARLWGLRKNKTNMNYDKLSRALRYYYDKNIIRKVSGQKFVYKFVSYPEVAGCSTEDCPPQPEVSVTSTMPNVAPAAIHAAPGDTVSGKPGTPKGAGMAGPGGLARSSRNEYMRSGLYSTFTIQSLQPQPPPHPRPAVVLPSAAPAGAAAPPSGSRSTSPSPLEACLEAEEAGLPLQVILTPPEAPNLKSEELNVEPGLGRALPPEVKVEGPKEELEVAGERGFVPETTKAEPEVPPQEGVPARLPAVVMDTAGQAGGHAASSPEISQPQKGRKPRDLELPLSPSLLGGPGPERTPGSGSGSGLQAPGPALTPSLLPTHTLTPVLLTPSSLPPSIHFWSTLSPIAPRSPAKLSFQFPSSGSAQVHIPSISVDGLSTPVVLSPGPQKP
How it was run: as §1

[3] = molecular target: T3, GABPA (Homo sapiens, UniProt Q06546 1-454); settings: protein: recombinant; tags: N-terminal GST; dsDNA, one strand shown
T3 sequence: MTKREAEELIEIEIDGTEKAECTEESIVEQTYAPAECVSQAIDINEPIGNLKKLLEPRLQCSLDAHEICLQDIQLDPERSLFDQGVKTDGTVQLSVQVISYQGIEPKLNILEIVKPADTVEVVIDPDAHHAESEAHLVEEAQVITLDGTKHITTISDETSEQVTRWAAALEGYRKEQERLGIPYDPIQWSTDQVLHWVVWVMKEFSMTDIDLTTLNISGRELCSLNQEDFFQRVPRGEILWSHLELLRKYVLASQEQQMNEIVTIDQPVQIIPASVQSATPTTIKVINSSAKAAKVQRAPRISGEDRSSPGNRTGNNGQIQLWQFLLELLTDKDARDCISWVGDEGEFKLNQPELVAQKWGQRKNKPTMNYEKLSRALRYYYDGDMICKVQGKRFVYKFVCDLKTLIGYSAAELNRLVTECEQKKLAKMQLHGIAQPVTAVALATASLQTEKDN
How it was run: as §1

[4] = molecular target: T4, ERG (Homo sapiens, UniProt P11308 1-479); settings: protein: recombinant; tags: N-terminal GST; dsDNA, one strand shown
T4 sequence: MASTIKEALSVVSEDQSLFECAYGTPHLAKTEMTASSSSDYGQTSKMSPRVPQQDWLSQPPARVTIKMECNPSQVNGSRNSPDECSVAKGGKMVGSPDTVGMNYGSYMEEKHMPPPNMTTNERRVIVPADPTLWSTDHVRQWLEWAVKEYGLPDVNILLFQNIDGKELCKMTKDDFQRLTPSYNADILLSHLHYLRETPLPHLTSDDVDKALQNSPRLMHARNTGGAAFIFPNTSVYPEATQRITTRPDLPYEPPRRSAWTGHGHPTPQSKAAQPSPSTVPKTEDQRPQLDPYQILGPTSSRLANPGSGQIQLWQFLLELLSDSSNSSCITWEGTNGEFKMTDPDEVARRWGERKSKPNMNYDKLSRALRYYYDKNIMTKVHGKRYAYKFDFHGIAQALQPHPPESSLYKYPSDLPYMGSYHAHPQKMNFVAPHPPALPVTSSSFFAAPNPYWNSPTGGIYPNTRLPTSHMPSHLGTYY
How it was run: as §1

[5] = molecular target: ELF1 (Homo sapiens, UniProt P32519 1-619); settings: protein: recombinant; tags: N-terminal GST; dsDNA, one strand shown
Sequence of ELF1 (P32519 whole entry): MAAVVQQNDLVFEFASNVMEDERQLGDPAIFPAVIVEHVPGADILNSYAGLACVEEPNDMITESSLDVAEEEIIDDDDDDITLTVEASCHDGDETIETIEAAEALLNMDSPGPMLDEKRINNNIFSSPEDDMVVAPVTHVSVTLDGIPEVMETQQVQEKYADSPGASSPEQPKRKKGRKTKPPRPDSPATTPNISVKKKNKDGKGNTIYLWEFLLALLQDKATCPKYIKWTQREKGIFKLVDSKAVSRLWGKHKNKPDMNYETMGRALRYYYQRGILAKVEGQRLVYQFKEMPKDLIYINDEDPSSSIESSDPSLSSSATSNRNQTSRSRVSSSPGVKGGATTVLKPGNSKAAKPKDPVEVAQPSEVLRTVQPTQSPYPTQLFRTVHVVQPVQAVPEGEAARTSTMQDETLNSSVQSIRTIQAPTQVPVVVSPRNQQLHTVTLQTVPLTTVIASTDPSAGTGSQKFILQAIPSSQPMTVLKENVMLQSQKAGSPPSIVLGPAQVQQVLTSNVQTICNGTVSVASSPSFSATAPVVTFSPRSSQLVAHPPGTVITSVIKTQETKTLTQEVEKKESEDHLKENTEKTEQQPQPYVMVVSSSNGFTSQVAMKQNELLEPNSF
How it was run: as §1

[6] = molecular target: T5, EHF (Homo sapiens, UniProt Q9NZC4 1-300); settings: protein: recombinant; tags: N-terminal GST; dsDNA, one strand shown
T5 sequence: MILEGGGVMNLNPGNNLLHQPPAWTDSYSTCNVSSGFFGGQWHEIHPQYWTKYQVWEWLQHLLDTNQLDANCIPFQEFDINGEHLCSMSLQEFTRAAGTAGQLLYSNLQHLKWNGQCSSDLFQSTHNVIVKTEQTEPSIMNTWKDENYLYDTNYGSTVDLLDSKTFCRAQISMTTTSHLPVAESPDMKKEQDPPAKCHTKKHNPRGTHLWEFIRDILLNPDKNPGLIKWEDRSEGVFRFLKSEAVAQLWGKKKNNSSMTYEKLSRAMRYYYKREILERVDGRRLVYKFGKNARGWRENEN
How it was run: as §1

[7] = molecular target: SPI1 (Homo sapiens, UniProt P17947 1-270); settings: protein: recombinant; tags: N-terminal GST; dsDNA, one strand shown
How it was run: as §1

[8] = molecular target: SPIB (Homo sapiens, UniProt Q01892 1-262); settings: protein: recombinant; tags: N-terminal GST; dsDNA, one strand shown
Sequence of SPIB (Q01892 whole entry): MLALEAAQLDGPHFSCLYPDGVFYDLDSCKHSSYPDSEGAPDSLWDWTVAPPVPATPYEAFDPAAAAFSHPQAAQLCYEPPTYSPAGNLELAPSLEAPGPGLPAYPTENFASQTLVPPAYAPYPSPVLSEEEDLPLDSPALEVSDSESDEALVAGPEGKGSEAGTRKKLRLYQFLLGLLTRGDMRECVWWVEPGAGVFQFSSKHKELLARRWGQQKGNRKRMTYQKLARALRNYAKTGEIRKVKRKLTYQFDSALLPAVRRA
How it was run: as §1

[9] = molecular target: T6, ELK3 (Homo sapiens, UniProt P41970 1-407); settings: protein: recombinant; tags: N-terminal GST; dsDNA, one strand shown
T6 sequence: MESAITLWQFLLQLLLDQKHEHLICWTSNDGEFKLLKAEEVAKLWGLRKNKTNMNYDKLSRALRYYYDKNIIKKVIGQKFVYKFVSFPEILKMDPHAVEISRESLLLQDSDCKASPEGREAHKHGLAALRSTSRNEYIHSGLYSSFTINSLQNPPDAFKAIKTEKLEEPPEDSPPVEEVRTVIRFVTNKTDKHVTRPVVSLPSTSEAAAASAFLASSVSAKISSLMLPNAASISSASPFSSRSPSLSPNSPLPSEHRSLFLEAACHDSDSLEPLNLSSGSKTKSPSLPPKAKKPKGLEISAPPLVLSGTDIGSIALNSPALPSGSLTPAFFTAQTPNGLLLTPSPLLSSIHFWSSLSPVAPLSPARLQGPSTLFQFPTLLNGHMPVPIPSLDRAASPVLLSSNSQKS
How it was run: as §1

[10] = molecular target: T7, FEV (Homo sapiens, UniProt Q99581 1-238); settings: protein: recombinant; tags: N-terminal GST; dsDNA, one strand shown
T7 sequence: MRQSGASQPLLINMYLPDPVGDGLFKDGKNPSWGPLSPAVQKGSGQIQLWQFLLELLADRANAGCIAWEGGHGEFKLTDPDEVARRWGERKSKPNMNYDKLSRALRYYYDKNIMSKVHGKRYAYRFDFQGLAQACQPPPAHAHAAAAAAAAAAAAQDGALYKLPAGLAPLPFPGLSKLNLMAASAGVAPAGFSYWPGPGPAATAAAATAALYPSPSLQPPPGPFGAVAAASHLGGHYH
How it was run: as §1

[11] = molecular target: ETV5 (Homo sapiens, UniProt P41161 1-510); settings: protein: recombinant; tags: N-terminal GST; dsDNA, one strand shown
Sequence of ETV5 (P41161 whole entry): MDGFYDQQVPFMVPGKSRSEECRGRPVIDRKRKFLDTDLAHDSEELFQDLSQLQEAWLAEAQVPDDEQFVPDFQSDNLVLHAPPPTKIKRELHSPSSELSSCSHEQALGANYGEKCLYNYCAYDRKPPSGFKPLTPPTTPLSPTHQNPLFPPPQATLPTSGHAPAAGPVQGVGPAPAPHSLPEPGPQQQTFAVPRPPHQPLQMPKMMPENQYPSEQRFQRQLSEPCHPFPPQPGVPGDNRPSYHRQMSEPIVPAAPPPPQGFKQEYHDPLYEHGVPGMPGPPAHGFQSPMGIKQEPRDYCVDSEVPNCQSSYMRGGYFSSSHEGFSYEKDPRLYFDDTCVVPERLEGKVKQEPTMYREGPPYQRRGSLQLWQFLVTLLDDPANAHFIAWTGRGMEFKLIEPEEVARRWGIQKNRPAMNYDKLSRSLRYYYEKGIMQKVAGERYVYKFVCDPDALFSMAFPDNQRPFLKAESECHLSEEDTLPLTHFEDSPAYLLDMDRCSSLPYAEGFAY
How it was run: as §1

[12] = molecular target: HSF1 (Homo sapiens, UniProt Q00613 1-529); settings: protein: recombinant; tags: N-terminal GST; chain copies: 3; dsDNA, one strand shown
Sequence of HSF1 (Q00613 whole entry): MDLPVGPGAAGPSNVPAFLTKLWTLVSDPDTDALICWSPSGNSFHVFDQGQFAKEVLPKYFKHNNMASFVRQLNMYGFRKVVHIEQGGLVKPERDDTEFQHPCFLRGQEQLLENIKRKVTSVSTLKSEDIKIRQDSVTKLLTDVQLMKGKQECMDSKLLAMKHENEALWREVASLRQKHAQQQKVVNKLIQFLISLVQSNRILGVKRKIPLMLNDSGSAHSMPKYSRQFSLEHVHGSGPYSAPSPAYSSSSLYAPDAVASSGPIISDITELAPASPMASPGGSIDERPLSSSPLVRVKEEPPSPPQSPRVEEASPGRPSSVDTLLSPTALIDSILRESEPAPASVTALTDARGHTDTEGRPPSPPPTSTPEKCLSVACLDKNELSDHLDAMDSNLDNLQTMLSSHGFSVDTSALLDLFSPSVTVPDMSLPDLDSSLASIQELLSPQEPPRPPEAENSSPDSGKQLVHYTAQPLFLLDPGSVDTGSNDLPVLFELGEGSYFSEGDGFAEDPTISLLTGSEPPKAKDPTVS
How it was run: as §1

[13] = molecular target: T8, SPIC (Homo sapiens, UniProt Q8N5J4 1-248); settings: protein: recombinant; tags: N-terminal GST; dsDNA, one strand shown
T8 sequence: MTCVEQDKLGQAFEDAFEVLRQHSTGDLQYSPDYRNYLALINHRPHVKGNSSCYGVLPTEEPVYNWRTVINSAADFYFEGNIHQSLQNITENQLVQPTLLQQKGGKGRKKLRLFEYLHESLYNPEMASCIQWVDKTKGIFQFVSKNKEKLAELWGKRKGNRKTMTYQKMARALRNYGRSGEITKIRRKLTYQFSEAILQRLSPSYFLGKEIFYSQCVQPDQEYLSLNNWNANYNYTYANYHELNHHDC
How it was run: as §1

[14] = molecular target: ELF4 (Homo sapiens, UniProt Q99607 1-663); settings: protein: recombinant; tags: N-terminal GST; dsDNA, one strand shown
Sequence of ELF4 (Q99607 whole entry): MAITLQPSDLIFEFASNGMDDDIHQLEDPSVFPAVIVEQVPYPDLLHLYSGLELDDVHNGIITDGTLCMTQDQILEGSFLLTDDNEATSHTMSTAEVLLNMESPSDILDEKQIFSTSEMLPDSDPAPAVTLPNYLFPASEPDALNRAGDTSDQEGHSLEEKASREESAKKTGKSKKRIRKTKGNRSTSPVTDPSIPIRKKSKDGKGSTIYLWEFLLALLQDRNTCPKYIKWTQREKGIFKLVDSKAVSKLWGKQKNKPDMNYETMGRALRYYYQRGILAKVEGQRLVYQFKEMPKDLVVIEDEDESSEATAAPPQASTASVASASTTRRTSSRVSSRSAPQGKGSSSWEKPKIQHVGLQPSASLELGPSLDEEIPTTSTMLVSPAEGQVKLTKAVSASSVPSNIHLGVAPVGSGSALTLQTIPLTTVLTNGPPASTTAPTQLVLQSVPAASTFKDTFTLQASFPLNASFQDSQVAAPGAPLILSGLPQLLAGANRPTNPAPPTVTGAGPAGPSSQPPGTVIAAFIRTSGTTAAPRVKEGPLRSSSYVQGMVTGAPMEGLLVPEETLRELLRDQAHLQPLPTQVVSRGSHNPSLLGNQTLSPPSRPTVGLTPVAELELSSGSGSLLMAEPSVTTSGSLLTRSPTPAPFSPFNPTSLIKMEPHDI
How it was run: as §1

[15] = molecular target: T9, ELK4 (Homo sapiens, UniProt P28324-2 1-405); settings: protein: recombinant; tags: N-terminal GST; dsDNA, one strand shown
T9 sequence: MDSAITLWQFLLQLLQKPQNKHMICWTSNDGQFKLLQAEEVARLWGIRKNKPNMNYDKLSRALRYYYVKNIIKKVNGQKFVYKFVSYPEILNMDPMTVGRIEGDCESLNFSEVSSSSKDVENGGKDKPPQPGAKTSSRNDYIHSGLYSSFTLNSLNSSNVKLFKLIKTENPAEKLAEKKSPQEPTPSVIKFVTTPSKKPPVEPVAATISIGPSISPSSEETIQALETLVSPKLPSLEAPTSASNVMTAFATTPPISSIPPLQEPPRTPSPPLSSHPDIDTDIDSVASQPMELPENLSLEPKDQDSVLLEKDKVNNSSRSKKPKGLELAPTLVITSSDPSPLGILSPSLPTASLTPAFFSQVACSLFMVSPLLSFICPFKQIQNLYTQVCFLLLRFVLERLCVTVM
How it was run: as §1

[16] = molecular target: T10, ETV2 (Homo sapiens, UniProt O00321 1-342); settings: protein: recombinant; tags: N-terminal GST; dsDNA, one strand shown
T10 sequence: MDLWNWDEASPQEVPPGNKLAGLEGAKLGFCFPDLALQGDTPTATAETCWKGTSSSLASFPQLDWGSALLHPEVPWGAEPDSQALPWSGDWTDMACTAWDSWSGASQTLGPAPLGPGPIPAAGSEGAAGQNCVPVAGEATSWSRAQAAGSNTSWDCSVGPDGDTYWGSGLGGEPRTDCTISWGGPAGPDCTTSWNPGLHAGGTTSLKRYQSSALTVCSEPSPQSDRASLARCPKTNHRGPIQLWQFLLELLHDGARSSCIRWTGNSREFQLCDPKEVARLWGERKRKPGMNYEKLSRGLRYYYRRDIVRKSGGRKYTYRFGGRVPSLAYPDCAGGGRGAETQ
How it was run: as §1

[17] = molecular target: T11, ELF3 (Homo sapiens, UniProt P78545 1-371); settings: protein: recombinant; tags: N-terminal GST; dsDNA, one strand shown
T11 sequence: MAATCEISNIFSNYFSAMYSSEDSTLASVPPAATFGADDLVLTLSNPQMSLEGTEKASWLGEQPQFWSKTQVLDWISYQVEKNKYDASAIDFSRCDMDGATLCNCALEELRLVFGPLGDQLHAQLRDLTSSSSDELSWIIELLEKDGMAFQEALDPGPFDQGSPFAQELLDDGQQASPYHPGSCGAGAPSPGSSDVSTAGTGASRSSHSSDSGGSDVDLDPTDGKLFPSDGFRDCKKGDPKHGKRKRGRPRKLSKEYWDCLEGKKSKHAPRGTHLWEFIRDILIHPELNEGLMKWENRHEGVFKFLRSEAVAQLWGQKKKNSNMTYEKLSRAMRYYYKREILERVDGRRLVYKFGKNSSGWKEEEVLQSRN
How it was run: as §1

[18] = molecular target: CRX (Homo sapiens, UniProt O43186 1-299); settings: protein: recombinant; tags: N-terminal GST; dsDNA, one strand shown
Sequence of CRX (O43186 whole entry): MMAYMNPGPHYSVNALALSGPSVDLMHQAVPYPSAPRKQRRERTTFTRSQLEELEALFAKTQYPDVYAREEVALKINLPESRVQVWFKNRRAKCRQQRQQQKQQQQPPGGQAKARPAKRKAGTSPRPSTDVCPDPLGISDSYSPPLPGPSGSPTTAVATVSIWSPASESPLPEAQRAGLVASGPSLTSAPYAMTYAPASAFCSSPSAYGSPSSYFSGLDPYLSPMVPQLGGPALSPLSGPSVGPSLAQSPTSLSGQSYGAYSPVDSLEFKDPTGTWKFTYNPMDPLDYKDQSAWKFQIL
How it was run: as §1

[19] = molecular target: ETV1 (Homo sapiens, UniProt P50549 1-477); settings: protein: recombinant; tags: N-terminal GST; dsDNA, one strand shown
Sequence of ETV1 (P50549 whole entry): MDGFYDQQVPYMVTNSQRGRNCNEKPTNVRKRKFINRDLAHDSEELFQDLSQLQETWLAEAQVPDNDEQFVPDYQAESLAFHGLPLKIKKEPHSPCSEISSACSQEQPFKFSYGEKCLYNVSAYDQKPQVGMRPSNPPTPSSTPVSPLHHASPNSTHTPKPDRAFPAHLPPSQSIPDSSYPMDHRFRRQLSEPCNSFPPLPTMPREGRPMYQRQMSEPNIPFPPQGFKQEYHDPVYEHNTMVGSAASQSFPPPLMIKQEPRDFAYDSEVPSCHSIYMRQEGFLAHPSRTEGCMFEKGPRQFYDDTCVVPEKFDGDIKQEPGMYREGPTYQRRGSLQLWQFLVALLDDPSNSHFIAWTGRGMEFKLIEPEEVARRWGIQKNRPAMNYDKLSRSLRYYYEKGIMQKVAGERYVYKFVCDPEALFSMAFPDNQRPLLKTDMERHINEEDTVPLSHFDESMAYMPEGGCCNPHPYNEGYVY
How it was run: as §1

**Q.** Which results are given for ATCACT?
**A.** binding signal [1]: 1.19 fold enrichment (6-mer frequency, TF over GST control); binding signal [2]: 1.16 fold enrichment (6-mer frequency, TF over GST control); binding signal [3]: 1.19 fold enrichment (6-mer frequency, TF over GST control); binding signal [4]: 1.28 fold enrichment (6-mer frequency, TF over GST control); binding signal [5]: 1.34 fold enrichment (6-mer frequency, TF over GST control); binding signal [6]: 1.15 fold enrichment (6-mer frequency, TF over GST control); binding signal [7]: 1.32 fold enrichment (6-mer frequency, TF over GST control); binding signal [8]: 1.38 fold enrichment (6-mer frequency, TF over GST control); binding signal [9]: 1.18 fold enrichment (6-mer frequency, TF over GST control); binding signal [10]: 1.25 fold enrichment (6-mer frequency, TF over GST control); binding signal [11]: 1.2 fold enrichment (6-mer frequency, TF over GST control); binding signal [12]: 1.14 fold enrichment (6-mer frequency, TF over GST control); binding signal [13]: 1.34 fold enrichment (6-mer frequency, TF over GST control); binding signal [14]: 1.23 fold enrichment (6-mer frequency, TF over GST control); binding signal [15]: 1.45 fold enrichment (6-mer frequency, TF over GST control); binding signal [16]: 1.29 fold enrichment (6-mer frequency, TF over GST control); binding signal [17]: 1.35 fold enrichment (6-mer frequency, TF over GST control); binding signal [18]: 1.29 fold enrichment (6-mer frequency, TF over GST control); binding signal [19]: 1.2 fold enrichment (6-mer frequency, TF over GST control)
